Screens from PubChem BioAssay.
An excerpt weighted towards active compounds, which were near 1.9% of everything screened.
MsrA inh – inhibitors of bovine MsrA | purified bovine MsrA, absorbance read-out | inhibition, % at 15.5 µM | actives 0.75% (n = 360,000) | AID 651718; in the data active = inhibition above about 4.5%;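 note: 0% = vehicle wells with enzyme and 100% = reference inhibitor wells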
PLC-gamma1 inh – PLC-gamma1 (human) inhibition, primary screen. P19174. inhibition, % at 12.2 µM. actives 0.84% (n = 370,000). purified PLC-gamma1, fluorogenic substrate, fluorescence; in the data active = inhibition above about 9.5%
bovine MsrA act – activates bovine MsrA enzyme | activation, % at 10.6 µM | purified bovine MsrA, absorbance read-out | AID 602163 | actives 0.3% (n = 360,000); in the data active = activation above about 7.5%;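 note: 0% = vehicle and 100% = reference activator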
PLCb3 inh – PLC-beta3 (human) inhibition, primary screen; Q01970; Purified PLC-beta3, fluorogenic substrate, fluorescence; inhibition, % at 12.2 µM; actives 0.18% (n = 370,000); AID 720704; in the data active = inhibition above about 11%;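 note: 0% = median of compound wells on plate and 100% = full blocker control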
MsrA act confirm – confirmation of bovine methionine sulfoxide reductase A activators | shares compounds with bovine MsrA act | purified bovine MsrA, absorbance read-out | activation, % at 10.6 µM | actives 12% (n = 1,000) | AID 602270; in the data active = activation above about 4%;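 note: enzyme coupled to thioredoxin and thioredoxin reductase with NADPH; 0% = vehicle wells and 100% = reference activator wells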
Numbers without * were called inactive.

`CN1C(C(=O)NCc2ccc(OC(F)(F)F)cc2)CC2Cn3c(nc4ccccc43)C21` (stereo unspecified) gave MsrA inh 1, PLC-gamma1 inh 3, bovine MsrA act -1 and PLCb3 inh 2.
`CCCOc1ccc(-c2nc(=S)[nH][nH]2)cc1` gave MsrA inh 1, PLC-gamma1 inh 1, bovine MsrA act 9.2*, PLCb3 inh 1 and MsrA act confirm 3.
`CC1CCc2cc(F)ccc2N1C(=O)CCC(=O)O` (stereo unspecified) gave MsrA inh -1, PLC-gamma1 inh 1, bovine MsrA act 9.8*, PLCb3 inh 1 and MsrA act confirm 2.
For Cc1ccc(S(=O)(=O)Nc2ccccc2C(=O)Nc2nc(-c3ccc(F)cc3)cs2)cc1 the results were MsrA inh 0, PLC-gamma1 inh -211, bovine MsrA act -4 and PLCb3 inh -301.
COC(=O)C1=C(C)N(Cc2ccc(C(F)(F)F)cc2)C(=NCc2ccc3c(c2)OCO3)NC1c1cccc(Cl)c1 (stereo unspecified) was read as MsrA inh -2, PLC-gamma1 inh 6 and PLCb3 inh -3.
C/C(CC(=O)Nc1ccc(Cl)cc1Cl)=N\NC(=O)c1ccco1 was read as MsrA inh 0, PLC-gamma1 inh 0, bovine MsrA act 8.4*, PLCb3 inh 1 and MsrA act confirm 0.
For COC1=CC(=O)c2nc(Cl)ccc2C1=O the results were MsrA inh 0, PLC-gamma1 inh 10*, bovine MsrA act 12*, PLCb3 inh 4 and MsrA act confirm 7.5*.
COc1ccc(NC(C)c2ccccc2)cc1 (stereo unspecified) was read as MsrA inh 1, PLC-gamma1 inh 1, bovine MsrA act -1 and PLCb3 inh -2.
CCCS(=O)(=O)NC(=O)C1(C)CCN(C(=O)Cc2ccc(F)cc2)C1 (stereo unspecified) was read as MsrA inh -2, PLC-gamma1 inh 0, bovine MsrA act -6 and PLCb3 inh 4.
`O=c1[nH]c(/C=C\c2ccc(O)cc2)nc(O)c1[N+](=O)[O-]` gave MsrA inh 4, PLC-gamma1 inh 2, bovine MsrA act -4 and PLCb3 inh -3.
Screening CC(=O)c1ccc(Nc2nc3ccc(C)cc3n3cnnc23)cc1 returned MsrA inh -1, PLC-gamma1 inh -65, bovine MsrA act 8.2*, PLCb3 inh -89 and MsrA act confirm -1.
For CCNC(=O)N(C)c1nncnc1C(=O)NC the results were MsrA inh -1, PLC-gamma1 inh 6, bovine MsrA act 21*, PLCb3 inh -9 and MsrA act confirm -2.
`Cc1cccc(C=NNc2cc(C)c3cccc(C)c3n2)n1` gave MsrA inh 0, PLC-gamma1 inh -11 and PLCb3 inh -23.
For CC(C)(C)c1ccc(OCCC(=O)NCC(c2cccs2)N2CCOCC2)cc1 (stereo unspecified) the results were MsrA inh -1, PLC-gamma1 inh -1, bovine MsrA act 13*, PLCb3 inh -7 and MsrA act confirm 1.
Screening COC(=O)C1(C(=O)OC)C[C@H](c2cccs2)N(Cc2ccccc2OC)[C@@H]1c1ccc(F)cc1 returned MsrA inh 0, PLC-gamma1 inh 2 and PLCb3 inh 1.
For Cn1cc(C(=O)N/N=C/C(Br)=C\c2ccccc2)ccc1=O the results were MsrA inh 5.4*, PLC-gamma1 inh -2, bovine MsrA act -4 and PLCb3 inh 3.
Screening CCOC(=O)CC1(Cc2ccccc2)Oc2ccccc2O1 returned MsrA inh -1, PLC-gamma1 inh -1 and PLCb3 inh 2.
Screening OCCCCCCNc1ccc(CCO)cc1 returned MsrA inh -1, PLC-gamma1 inh 5, bovine MsrA act 8.6*, PLCb3 inh 1 and MsrA act confirm 0.
CCC(C)Sc1nc2ccccc2c(=O)[nH]1 (stereo unspecified) was read as MsrA inh 0, PLC-gamma1 inh -2, bovine MsrA act 15*, PLCb3 inh 1 and MsrA act confirm -1.
Screening CC(c1cc(F)ccc1O)c1c[nH]c2ccccc12 (stereo unspecified) returned PLC-gamma1 inh 1 and PLCb3 inh -3.
Cc1ccc(S(=O)(=O)CCC(=O)c2ccc(O)cc2O)cc1 was read as MsrA inh 3, PLC-gamma1 inh -21, bovine MsrA act -2 and PLCb3 inh -28.
`COc1ccc2c(c1)N=C(c1[nH]c3ccccc3c1CCN1C(=O)c3ccccc3C1=O)[C@]2(O)CCN1C(=O)c2ccccc2C1=O` gave PLC-gamma1 inh -54 and PLCb3 inh -79.
